In article PMC11062922 (Nature Chemical Biology, 2023) one finds potency estimated from few doses data, which are given here for three compounds.

The structures appear in SMILES notation. Like-named read-outs stand apart in the source and are kept apart here.

What all share (parameters): species or system human, MV4-11 + K-562 + COLO205 + SK-N-BE2 + OVCAR-8
The test system of one test is AURKA. To be noted: read-out: apparent Kd; compound concentrations: 100 nM and 1000 nM (sheet 'Samples'), CATDS: 4.2728158523190798E-2; n = 1.
The next test deals with AURKB. The note with it: read-out: apparent Kd, compound concentrations: 100 nM and 1000 nM (sheet 'Samples'), n = 1.
The test system of another test is BUB1. The note with it: read-out: apparent Kd; compound concentrations: 100 nM and 1000 nM (sheet 'Samples'), CATDS: 4.7022132934679002E-2; n = 1.
Another test has as its system CSNK1D. The note with it: read-out: apparent Kd; compound concentrations: 100 nM and 1000 nM (sheet 'Samples'), CATDS: 5.89125677268394E-2; n = 1.
In the next test the test system is CSNK1E. The note with it: read-out: apparent Kd; compound concentrations: 100 nM and 1000 nM (sheet 'Samples'), CATDS: 4.0450014161249097E-2; n = 1.
A further test has as its system DDR1. To be noted: read-out: apparent Kd; compound concentrations: 100 nM and 1000 nM (sheet 'Samples'), CATDS: 6.5674707070784599E-2; n = 1.
Another test concerns DDR2. The note with it: read-out: apparent Kd; compound concentrations: 100 nM and 1000 nM (sheet 'Samples'), CATDS: 3.7339921381228602E-2; n = 1.
The test system of another test is EPHB6. To be noted: read-out: apparent Kd; compound concentrations: 100 nM and 1000 nM (sheet 'Samples'), CATDS: 3.6673450698806898E-2; n = 1.
A further test relates to FLT3. The note with it: read-out: apparent Kd; compound concentrations: 100 nM and 1000 nM (sheet 'Samples'), CATDS: 0.27087793421716799; n = 1.
For another test, the system named is FLT4. The note with it: read-out: apparent Kd; compound concentrations: 100 nM and 1000 nM (sheet 'Samples'), CATDS: 4.30316479834668E-2; n = 1.
In a further test the test system is GAK. The note with it: read-out: apparent Kd; compound concentrations: 100 nM and 1000 nM (sheet 'Samples'), CATDS: 7.8479207153445404E-2; n = 1.
The subject of the next test is LIMK2. The note with it: read-out: apparent Kd; compound concentrations: 100 nM and 1000 nM (sheet 'Samples'), CATDS: 3.6080783188173302E-2; n = 1.
In the next test the test system is NQO2. The note with it: read-out: apparent Kd; compound concentrations: 100 nM and 1000 nM (sheet 'Samples'), CATDS: 0.178299559019577; n = 1.
The subject of the next test is PDGFRB. The note with it: read-out: apparent Kd; compound concentrations: 100 nM and 1000 nM (sheet 'Samples'), CATDS: 5.3358090976632598E-2; n = 1.
For a further test, the system named is RET. To be noted: read-out: apparent Kd, n = 1.
The next test has as its system RIPK2. To be noted: read-out: apparent Kd; compound concentrations: 100 nM and 1000 nM (sheet 'Samples'), CATDS: 3.9651452900350902E-2; n = 1.
A further test has as its system RIPK3. To be noted: read-out: apparent Kd; compound concentrations: 100 nM and 1000 nM (sheet 'Samples'), CATDS: 3.2567224991893698E-2; n = 1.
In another test the test system is SIK2. To be noted: read-out: apparent Kd; compound concentrations: 100 nM and 1000 nM (sheet 'Samples'), CATDS: 4.1786415024185397E-2; n = 1.
For the next test, the system named is TGFBR1. To be noted: read-out: apparent Kd; compound concentrations: 100 nM and 1000 nM (sheet 'Samples'), CATDS: 3.3015845196466199E-2; n = 1.
A further test has as its system TGFBR2. To be noted: read-out: apparent Kd; compound concentrations: 100 nM and 1000 nM (sheet 'Samples'), CATDS: 3.2296969977490597E-2; n = 1.
The test system of another test is TNK1. The note with it: read-out: apparent Kd; compound concentrations: 100 nM and 1000 nM (sheet 'Samples'), CATDS: 4.85220574572469E-2; n = 1.
Another test relates to EGFR. The note with it: read-out: apparent Kd; compound concentrations: 100 nM and 1000 nM (sheet 'Samples'), CATDS: 0.10899892771168; n = 1.
Another test relates to HSP90B1. To be noted: read-out: apparent Kd; compound concentrations:100 nM and 1000 nM (sheet 'Samples'); n = 1.
The next test has as its system MAP2K2. To be noted: read-out: apparent Kd; compound concentrations:100 nM and 1000 nM (sheet 'Samples'); n = 1.
In a further test the test system is MAP2K5. To be noted: read-out: apparent Kd; compound concentrations:100 nM and 1000 nM (sheet 'Samples'); n = 1.
For another test, the system named is PTK6. The note with it: read-out: apparent Kd; compound concentrations:100 nM and 1000 nM (sheet 'Samples'); n = 1.
The test system of the next test is CDC42BPA. To be noted: read-out: apparent Kd; compound concentrations: 100 nM and 1000 nM (sheet 'Samples'), CATDS: 7.0311293069570804E-2; n = 1.
Another test has as its system CDC42BPB. To be noted: read-out: apparent Kd; compound concentrations: 100 nM and 1000 nM (sheet 'Samples'), CATDS: 0.16933732506395899; n = 1.
For another test, the system named is CDC42BPG. To be noted: read-out: apparent Kd; compound concentrations: 100 nM and 1000 nM (sheet 'Samples'), CATDS: 0.24390813090815999; n = 1.
Another test deals with LATS1. To be noted: read-out: apparent Kd; compound concentrations: 100 nM and 1000 nM (sheet 'Samples'), CATDS: 4.6540265787969097E-2; n = 1.
A further test relates to PKN1. To be noted: read-out: apparent Kd; compound concentrations: 100 nM and 1000 nM (sheet 'Samples'), CATDS: 4.7667379026866498E-2; n = 1.
For a further test, the system named is PKN2. To be noted: read-out: apparent Kd; compound concentrations: 100 nM and 1000 nM (sheet 'Samples'), CATDS: 4.4394319464929097E-2; n = 1.
Another test deals with PRKACA. The note with it: read-out: apparent Kd; compound concentrations: 100 nM and 1000 nM (sheet 'Samples'), CATDS: 0.118024991958308; n = 1.
A further test relates to PRKACB. To be noted: read-out: apparent Kd; compound concentrations: 100 nM and 1000 nM (sheet 'Samples'), CATDS: 8.0327411283578495E-2; n = 1.
The test system of the next test is PRKCA. The note with it: read-out: apparent Kd; compound concentrations: 100 nM and 1000 nM (sheet 'Samples'), CATDS: 4.1587552070859297E-2; n = 1.
Another test relates to PRKCD. The note with it: read-out: apparent Kd; compound concentrations: 100 nM and 1000 nM (sheet 'Samples'), CATDS: 4.48878810193531E-2; n = 1.
The subject of a further test is PRKG1. The note with it: read-out: apparent Kd; compound concentrations: 100 nM and 1000 nM (sheet 'Samples'), CATDS: 6.8591269035778196E-2; n = 1.
The test system of the next test is PRKX. To be noted: read-out: apparent Kd; compound concentrations: 100 nM and 1000 nM (sheet 'Samples'), CATDS: 6.1188840569936599E-2; n = 1.
Another test deals with ROCK1. To be noted: read-out: apparent Kd; compound concentrations: 100 nM and 1000 nM (sheet 'Samples'), CATDS: 0.14218227493934099; n = 1.
The next test relates to ROCK2. To be noted: read-out: apparent Kd; compound concentrations: 100 nM and 1000 nM (sheet 'Samples'), CATDS: 0.152164814838194; n = 1.
The test system of another test is TP53RK. To be noted: read-out: apparent Kd; compound concentrations: 100 nM and 1000 nM (sheet 'Samples'), CATDS: 4.1650793572711099E-2; n = 1.

On to `CCCCc1nn2ncccc2c1-c1ccnc(Nc2ccc(N3CCN(C)CC3)cc2)n1` [GW684941X], for which the potency estimated from few doses in the test with AURKA is 0.853 µM; in the test on AURKB (CATDS: 4.3580096723042298E-2), 0.809 µM; with BUB1, 0.667 µM; in the test on CSNK1D, 0.4 µM; in the test on CSNK1E, 0.993 µM; with DDR1, 0.32 µM. Moreover, the potency estimated from few doses was 1.27 µM with DDR2; 1.34 µM in the test on EPHB6; 0.0325 µM in the test on FLT3; 0.837 µM in the test on FLT4; 0.227 µM in the test on GAK; 1.42 µM in the test with LIMK2. Also, the potency estimated from few doses in the test on NQO2 is 0.0586 µM; with PDGFRB, 0.496 µM; in the test on RET (compound concentrations: 100 nM and 1000 nM (sheet 'Samples'), CATDS: 0.111645797001171), 0.122 µM; with RIPK2, 1.05 µM; in the test on RIPK3, 2.08 µM; in the test with SIK2, 0.906 µM. For the same compound, the figures for the potency estimated from few doses in the test on TGFBR1, in the test with TGFBR2 and in the test with TNK1 were 1.97 µM, 2.15 µM and 0.618 µM, respectively.
With `COc1cc2c(Nc3ccc(NC(=O)c4ccccc4)cc3)ncnc2cc1OCCCN1CCOCC1` [GSK301329A], the potency estimated from few doses in the test on AURKB (CATDS: 0.55138330390134005) is 0.0507 µM; with EGFR, 1.47 µM; with HSP90B1, 1.09 µM; in the test with MAP2K2, 1.94 µM; in the test on MAP2K5, 0.238 µM; in the test with PTK6 it was 0.487 µM. The potency estimated from few doses in the test on RET (compound concentrations:100 nM and 1000 nM (sheet 'Samples')) is 1.45 µM.
`NCCC(NC(=O)c1cc(Br)c(-c2ccnc3[nH]ccc23)s1)c1ccccc1.NCCC(NC(=O)c1cc(Br)c(-c2ccnc3[nH]ccc23)s1)c1ccccc1.O=C(O)C(F)(F)F.O=C(O)C(F)(F)F` (stereo not shown) [GSK1307810A]: the potency estimated from few doses in the test with CDC42BPA is 0.227 µM; with CDC42BPB, 0.0304 µM; with CDC42BPG, 0.0172 µM; with LATS1, 1.11 µM; in the test on PKN1 it was 0.988 µM; in the test with PKN2, 1.41 µM. Besides, the potency estimated from few doses with PRKACA was 0.0602 µM; with PRKACB it was 0.153 µM; in the test on PRKCA, 2.07 µM; in the test on PRKCD it was 1.33 µM; in the test on PRKG1, 0.245 µM; with PRKX, 0.36 µM. In addition, the potency estimated from few doses was 0.0416 µM in the test with ROCK1, 0.0367 µM in the test on ROCK2 and 2.05 µM in the test on TP53RK.
